# Measurements as given in PubChem BioAssay (EPA / NIEHS).
# Results filed as inconclusive are left out. Activity calls are given as the source filed them. How the source made its calls, unless noted: active means hit-call score of the fitted dose curve at least 0.9, where 1 is the maximum; inactive means score below 0.9. Peptide text beside a SMILES is read from it.
# How the values were obtained:
# [1] = TAMU_PeakParms_SingleDonor1434_Asystole: Texas A&M University (TAMU) 1.5-hr Human Induced Pluripotent Stem Cell (iPSC)-derived Cardiomyocytes Calcium (Ca+2) Flux Assay for Cardiotoxicity: Asystole (quiescence of beating) (AID 2284328; active means hit-call score of the fitted dose curve at least 0.9, where 1 is the maximum)
# Summary of the method: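 Donor 1434 iPSC-cardiomyocytes exposed 90 min at 37C, 5% CO2, to 0.2, 1, 10 and 100 uM in 0.5% DMSO. Ca2+ dye fluorescence gave average peak frequency; POD is EC95, a 95% beat-rate drop versus controls.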
# [2] = CCTE_Mundy_HCI_iCellGluta_NOG_NeuronCount: CCTE's Neurite Outgrowth Assay in iCellGluta cells for Neuron Count, Mundy Lab (AID 2284340; active means hit-call score of the fitted dose curve at least 0.9, where 1 is the maximum;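 further: cells fixed about 48 h after compound addition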)
# Summary of the method: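 Neuron count read by automated high-content imaging of Hoechst 33342 and betaIII-tubulin/Alexa Fluor-488 labelling in human iPSC glutamatergic neurons. Activity fitted relative to DMSO.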
# [3] = CCTE_Deisenroth_5AR_NBTE_donor: CCTE's 5alpha-reductase NanoBRET Target Engagement Assay […], Deisenroth Lab (AID 2284319); details: actives raise or lower the signal
# Summary of the method: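 HEK293T cells transiently expressing SRD5A2-NanoLuc, exposed 5 h to chemicals (8 points, 10 nM - 29.9 uM), with testosterone tracer for the final 2 h. Donor luminescence at 460 nm read after Nano-Glo substrate plus extracellular NanoLuc inhibitor; bidirectional fit versus DMSO.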
# [4] = CCTE_Deisenroth_5AR_NBTE_acceptor: CCTE's 5alpha-reductase NanoBRET Target Engagement Assay - Autofluorescence Screen, Deisenroth Lab (AID 2284321); details: actives raise or lower the signal;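 further: compound fluorescence in the acceptor channel under 460 nm excitation flags autofluorescence artifacts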
# Summary of the method: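 Chemicals diluted to a nominal 100 uM in DMSO were scanned at 460 nm excitation. Samples were read in three independent runs (n=3). Gain or loss of acceptor signal was fitted relative to DMSO.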
# [5] = tested on: SRD5A2 (gene 6716); assay: CCTE_Deisenroth_5AR_NBTE_ratio: CCTE's 5alpha-reductase NanoBRET Target Engagement Assay - Ratio, Deisenroth Lab (AID 2284322); details: actives raise or lower the signal
# Summary of the method: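 SRD5A2-NanoLuc HEK293T; cmpd 10 nM-29.9 uM, 3 h preinc + testosterone tracer 2 h; NanoBRET ratio 650/460; bidirectional fit vs DMSO.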
# [6] = tested on: TTR (gene 7276); assay: CCTE_GLTED_hTTR_0.5uM: CCTE's human Transthyretin (hTTR) Inhibition Assay, with 0.5uM TTR, Great Lakes Toxicology and Ecology Division (GLTED) Lab (AID 2284320)
# Summary of the method: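 Probe (ANSA) displacement from 0.5 uM human transthyretin was followed by fluorescence (ex 380, em 475) after a 2 h incubation with chemical. Activity was scored as signal loss and fitted positively relative to DMSO.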
smiles,measurement,setting,value
COC(=O)[C@H](Cc1ccccc1)NC(=O)[C@@H](N)CC(=O)O (H-Asp-Phe-OMe),outcome,[1],inactive
same,outcome,[2],inactive
CCCCCCCCCCCCc1ccc(O)cc1,outcome,[3],inactive
same,outcome,[4],inactive
same,outcome,[5],inactive
C=C[C@@]1(C)CC(=O)[C@]2(O)[C@@]3(C)[C@@H](O)CCC(C)(C)[C@@H]3[C@H](O)[C@H](OC(C)=O)[C@@]2(C)O1,AC50,[3],9.91 µM (active)
same,outcome,[4],inactive
same,outcome,[5],inactive
CN(C)c1ccc2nc3ccc(=[N+](C)C)cc-3sc2c1,outcome,[3],inactive
same,AC50,[4],10 µM (active)
same,AC50,[5],2.95 µM (active)
O=C(OCc1ccccc1)c1ccc(O)cc1,outcome,[3],inactive
same,outcome,[4],inactive
same,outcome,[5],inactive
O=C(O)CCC(=O)O,outcome,[3],inactive
same,outcome,[4],inactive
same,outcome,[5],inactive
C[N+](C)(C)CCCNS(=O)(=O)C(F)(F)C(F)(F)C(F)(F)C(F)(F)C(F)(F)C(F)(F)C(F)(F)C(F)(F)F,AC50,[6],1.04 µM (active)
